Laboratory results as given in PubChem BioAssay (NCATS).
Several values for one entry are separate records, joined by “and”; a condition that tells them apart may be missing. Equal values may be shown once. Records with an inconclusive call do not appear. Activity calls are given as the source filed them. Unless noted, calls come from the whole dose curve; as a rule, active = well fitted curve in the direction sought with a large enough effect; inconclusive = small, poorly fitted or top-dose-only effect, or another doubt; inactive = no such curve, though single readings can be large; an effect the other way counts as inactive or inconclusive.

Assays:
[1] = Cell Viability - N2a (AID 540); conditions: N2a mouse neuroblastoma cell viability; activity change, negative = cytotoxicity: at 92.2 µM (top of the series);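 note: plate controls were DMSO alone for no effect and tamoxifen control for full effect; nearly all actives have a fitted effect of over 45% in size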
Summary of the method: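 First, 1500 N2a cells per well incubate 5 hr at 37 °C; next, compounds are added and incubated 40 hr at 37 °C; finally CellTiter-Glo is added and luminescence read after 20 min, with AC50 derived by Hill modeling.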

[2] = Cell Viability - NIH 3T3 (AID 541); conditions: NIH 3T3 cell viability, qHTS; activity change, negative = cytotoxicity: at 92.2 µM (top of the series);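 note: plate controls were DMSO alone for no effect and tamoxifen positive control for full effect; nearly all actives have a fitted effect of over 25% in size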
Summary of the method: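 AC50 values reflect concentration-dependent loss of intracellular ATP in NIH 3T3 cells after 40 hr treatment in complete culture medium, quantified by luciferase-based luminescence.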

[3] = Cell Viability - Renal Proximal Tubule (AID 545); conditions: renal proximal tubule cells viability, primary cells of rat origin; activity change, negative = cytotoxicity: at 91.7 µM (top of the series);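 note: 0% = DMSO only and -100% = 100 µM tamoxifen; nearly all actives have a fitted effect of over 40% in size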
Summary of the method: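 Rat renal proximal tubule primary cells, 1000/well, exposed to compounds for 40 hr at 37 °C in complete medium; cellular ATP read by CellTiter-Glo luminescence. AC50 from concentration-response fitted with standard Hill equation.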

[4] = Cell Viability - LYMP2-012 (AID 982);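 note: cellular ATP by luciferase luminescence where a drop means cytotoxicity; cells exposed to compound for one day before reading; 0% = DMSO only and full loss = 92 µM tetraoctylammonium bromide; nearly all actives have a fitted effect of over 55% in size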
[5] = molecular target: Bile acid receptor (Homo sapiens) (UniProt Q96RI1); test: qHTS assay for small molecule antagonists of farnesoid X receptor signaling (AID 588526; calls by dose curve; note: % is set by controls: 0 for no effect and ±100 for the full control effect)
Summary of the method: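 Antagonist mode: titrated compounds tested against chenodeoxycholic acid stimulation (normalized to 50 uM CDCA and DMSO) in GeneBLAzer HEK293T cells for 16 h. Beta-lactamase read by CCF4 fluorescence; IC50 from Hill fits.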

[6] = molecular target: Peroxisome proliferator-activated receptor gamma (Homo sapiens) (UniProt P37231); test: qHTS assay for small molecule agonists of peroxisome proliferator-activated receptor gamma signaling (AID 588536; active = well fitted curve in the direction sought with a large enough effect in the signal ratio, with a control signal flat, not every such curve was filed as active; the % refers to the signal ratio;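 note: 0% = DMSO basal wells and 100% = rosiglitazone at 2 µM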)
Summary of the method: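 Test agents, titrated, stimulated HEK293 UAS-bla cells overnight (16 h, 37 C). Substrate CCF4 was then added for two hours at room temperature before fluorescence reading.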

[7] = molecular target: Peroxisome proliferator-activated receptor gamma (Homo sapiens) (UniProt P37231); test: qHTS assay for small molecule antagonists of peroxisome proliferator-activated receptor gamma signaling (AID 588537; active = well fitted inhibition curve with a large enough effect in the signal ratio, with a control signal flat, not every such curve was filed as active; the % refers to the signal ratio;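 note: reporter cells co-stimulated with 50 nM rosiglitazone agonist during compound treatment; % of control where 0% means no effect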)
Summary of the method: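 Step one: plate 3000 HEK293 UAS-bla cells per well in medium with 1% stripped serum and hold 6-6.5 h at 37 C. Step two: add compound and 50 nM agonist for 16 h. Step three: CCF4 loading, fluorescence read.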

[8] = molecular target: Vitamin D3 receptor (Homo sapiens) (UniProt P11473); test: qHTS assay for small molecule antagonists of vitamin D receptor signaling (AID 588541; calls by dose curve;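 note: receptor activated by calcitriol during compound treatment; % is set by controls: 0 for no effect and ±100 for the full control effect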)
Summary of the method: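 VDR-UAS-bla HEK293T cells in 2% charcoal-stripped FBS were stimulated with 1-alpha,25-dihydroxyvitamin D3 (3 nM final) plus compound for 16 h at 37 C. The beta-lactamase CCF4 readout was normalized to 50 nM agonist and DMSO, and Hill fits gave IC50.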

[9] = qHTS assay for small molecule agonists of the antioxidant response element (ARE) signaling pathway (AID 651741; active = well fitted activation curve with a large enough effect in the signal ratio; the % refers to the signal ratio; note: potency is the fitted concentration of half-maximal effect; for activation: % of control where 0% means no effect)
Summary of the method: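 HepG2 ARE-bla cells plated at 2,000 cells/well and incubated 5 h at 37 C/5% CO2 received 23 nL compound in DMSO. After 16 h at 37 C, LiveBLAzer B/G FRET substrate was applied for 2 h at room temperature and fluorescence read.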

[10] = molecular target: Tumor necrosis factor (Homo sapiens) (UniProt P01375); test: qHTS assay to identify small molecules that stimulate Tumor Necrosis Factor-alpha (TNF-alpha) secretion (AID 651757; active = well fitted curve in the direction sought with a large enough effect in the signal ratio; the % refers to the signal ratio; note: 0% is about no effect)
Summary of the method: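 Secreted TNF-alpha from compound-treated THP-1 cells (17 hrs, 37 C) was quantified with a homogeneous time-resolved fluorescence antibody assay.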

[11] = qHTS assay to identify small molecules that stimulate interleukin-8 (IL-8) secretion (AID 651758; active = well fitted activation curve with a large enough effect in the signal ratio; the % refers to the signal ratio; note: potency is the fitted concentration of half-maximal effect; for activation: 0% is about no effect)
Summary of the method: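 THP-1 cells (2000/well) exposed to compound 16 h at 37 C; secreted IL-8 then detected by HTRF with cryptate- and XL665-labelled anti-IL-8 antibody pair after 1-3 h at room temperature.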

[12] = qHTS assay for small molecule agonists of the antioxidant response element (ARE) signaling pathway measured by Nrf2-dependant transcriptional activity - cell viability counter screen (AID 720653; active = well fitted curve in the direction sought with a large enough effect in the repeat runs; an effect the other way counts as inactive or inconclusive; note: % is set by controls: 0 for no effect and ±100 for the full control effect); conditions: ARE-bla HepG2 viability, CellTiter-Glo ATP luminescence, 16 h; max response: stronger effect = lower value
Summary of the method: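 ARE-bla HepG2 cells treated with compounds for 16 h at 37C; this counter screen measures viability as intracellular ATP by CellTiter-Glo luminescence after 30 min at room temperature.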

[13] = molecular target: Estrogen receptor (Homo sapiens) (UniProt P03372); test: qHTS assay for small molecule antagonists of estrogen receptor alpha signaling (AID 588513; active = well fitted curve in the direction sought with a large enough effect in the signal ratio, with a control signal flat, not every such curve was filed as active; the % refers to the signal ratio; note: % is set by controls: 0 for no effect and ±100 for the full control effect)
Summary of the method: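 ER-alpha-UAS-bla GripTite HEK 293 cells in 2% charcoal/dextran-treated FBS medium; compounds titrated (1:2, duplicate), then stimulated with 0.5 nM 17-beta-estradiol for 18 h at 37C. CCF4 beta-lactamase fluorescence; Hill-fit IC50 and efficacy.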

[14] = molecular target: Estrogen receptor (Homo sapiens) (UniProt P03372); test: qHTS assay for small molecule agonists of estrogen receptor alpha signaling (AID 588514; calls by dose curve;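 note: 0% = vehicle only and 100% = reference agonist; nearly all actives have a fitted effect of over 70% in size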)
Summary of the method: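 Reporter-gene assay. […] controls beta-lactamase in HEK 293 GripTite cells; after 18 hrs with compound, CCF4 substrate is added for 2 hrs and fluorescence is read.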

[15] = molecular target: Glucocorticoid receptor (Homo sapiens) (UniProt P04150); test: qHTS assay for small molecule antagonists of glucocorticoid receptor signaling (AID 588533; active = well fitted inhibition curve with a large enough effect in the signal ratio, with a control signal flat, not every such curve was filed as active; the % refers to the signal ratio; note: % is set by controls: 0 for no effect and ±100 for the full control effect)
Summary of the method: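 Antagonist-mode qHTS: compound titrations added to GRE-bla HeLa cells, then dexamethasone 2 nM final; 18 h, 37 C. CCF4 FRET fluorescence normalized to dexamethasone and DMSO; IC50 from Hill fit.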

[16] = qHTS assay for small molecule antagonists of peroxisome proliferator-activated receptor delta signaling (AID 588535); conditions: HEK293T PPARd-UAS-bla, beta-lactamase FRET ratio, 18 h; 460 nm channel;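 note: cells co-treated with a PPAR-delta agonist as stimulator during compound exposure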
Summary of the method: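 Cells were seeded at 4000 per well in assay medium containing 2% charcoal/dextran FBS and held 5 hrs at 37 C. Compounds were then added for 18 hrs. CCF4 substrate was applied for 2 hrs at room temperature before fluorescence reading.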

[17] = molecular target: Retinoic acid receptor RXR-alpha (Homo sapiens) (UniProt P19793); test: qHTS assay for small molecule agonists of retinoid X receptor alpha signaling (AID 588544; calls by dose curve;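 note: 0% = DMSO basal wells and 100% = reference agonist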)
[18] = Cell Viability - LYMP2-021 (AID 974);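 note: compound exposure lasts 24 hours at 37 °C; % is set by controls: 0 for no effect and ±100 for the full control effect; nearly all actives have a fitted effect of over 55% in size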
Summary of the method: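 Concentration-response cytotoxicity in a human lymphoblastoid line: 24 hr treatment at 37 C in complete culture medium, tetraoctylammonium bromide as positive control, luminescent ATP quantitation as viability measure.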

[19] = Cell Viability - LYMP2-003 (AID 965);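 note: cells exposed to compounds for 24 h before reading; 0% = DMSO only and full effect = 92 µM tetraoctylammonium bromide; nearly all actives have a fitted effect of over 50% in size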
Summary of the method: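 Human lymphoblastoid LYMP2-003 cells, 2500/well, exposed to compounds for 24 h at 37 C in complete medium. Viability read as intracellular ATP by CellTiter-Glo luminescence; AC50 from Hill-equation fits of qHTS concentration-response data.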

[20] = molecular target: Mitogen-activated protein kinase 10 (Mus musculus) (UniProt Q61831); test: JNK3 AlphaScreen Assay (AID 530; active = well fitted curve in either direction with a large enough effect, not every such curve was filed as active)
Summary of the method: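 qHTS format: compounds tested as titrations against IL-1beta/TNF-alpha-activated HepG2 lysate JNK3 with biotin-GST-cJun substrate and 10 uM ATP at room temperature. Loss of anti-phospho-cJun AlphaScreen signal indicates inhibition.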

Sequence of Glucocorticoid receptor (Homo sapiens) (P04150 whole entry, looked up): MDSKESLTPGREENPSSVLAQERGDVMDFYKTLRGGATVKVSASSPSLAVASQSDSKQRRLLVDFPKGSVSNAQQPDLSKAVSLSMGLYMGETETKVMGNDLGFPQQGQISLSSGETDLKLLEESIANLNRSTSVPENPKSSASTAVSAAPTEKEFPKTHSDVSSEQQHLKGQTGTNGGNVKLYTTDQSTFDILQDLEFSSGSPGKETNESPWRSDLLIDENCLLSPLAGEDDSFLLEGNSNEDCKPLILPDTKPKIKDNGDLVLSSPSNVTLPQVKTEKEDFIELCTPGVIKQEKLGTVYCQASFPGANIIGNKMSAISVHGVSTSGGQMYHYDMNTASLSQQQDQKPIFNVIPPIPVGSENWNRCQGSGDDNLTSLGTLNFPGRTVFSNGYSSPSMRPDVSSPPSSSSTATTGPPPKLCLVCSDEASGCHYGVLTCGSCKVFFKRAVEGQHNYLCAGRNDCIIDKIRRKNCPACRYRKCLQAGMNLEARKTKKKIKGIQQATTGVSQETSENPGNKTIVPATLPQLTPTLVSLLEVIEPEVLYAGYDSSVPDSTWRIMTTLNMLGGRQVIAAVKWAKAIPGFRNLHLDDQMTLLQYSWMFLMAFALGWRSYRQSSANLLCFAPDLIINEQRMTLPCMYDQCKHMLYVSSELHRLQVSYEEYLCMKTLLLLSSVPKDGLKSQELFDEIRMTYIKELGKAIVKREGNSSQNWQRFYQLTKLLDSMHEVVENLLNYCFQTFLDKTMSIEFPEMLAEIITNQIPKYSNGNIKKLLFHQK
Sequence of Tumor necrosis factor (Homo sapiens) (P01375 whole entry, looked up): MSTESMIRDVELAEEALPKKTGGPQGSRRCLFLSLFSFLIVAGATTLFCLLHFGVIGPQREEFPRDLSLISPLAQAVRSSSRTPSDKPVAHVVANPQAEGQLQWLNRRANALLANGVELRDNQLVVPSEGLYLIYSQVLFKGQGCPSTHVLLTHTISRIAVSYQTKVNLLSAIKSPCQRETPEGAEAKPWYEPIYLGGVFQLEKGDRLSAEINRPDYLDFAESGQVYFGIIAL
Sequence of Peroxisome proliferator-activated receptor gamma (Homo sapiens) (P37231 whole entry, looked up): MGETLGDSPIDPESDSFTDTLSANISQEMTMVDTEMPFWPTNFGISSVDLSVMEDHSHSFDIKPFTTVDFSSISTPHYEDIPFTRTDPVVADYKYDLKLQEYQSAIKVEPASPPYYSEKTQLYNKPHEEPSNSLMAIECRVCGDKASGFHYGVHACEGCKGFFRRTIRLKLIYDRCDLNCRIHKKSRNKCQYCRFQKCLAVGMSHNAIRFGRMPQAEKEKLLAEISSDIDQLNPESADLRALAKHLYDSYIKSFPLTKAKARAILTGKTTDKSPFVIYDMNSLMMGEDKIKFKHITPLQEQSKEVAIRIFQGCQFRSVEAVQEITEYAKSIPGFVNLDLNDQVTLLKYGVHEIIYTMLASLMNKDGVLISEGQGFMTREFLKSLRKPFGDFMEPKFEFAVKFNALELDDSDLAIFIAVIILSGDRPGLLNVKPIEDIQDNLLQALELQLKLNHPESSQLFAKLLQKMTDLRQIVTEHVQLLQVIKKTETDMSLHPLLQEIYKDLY
Sequence of Estrogen receptor (Homo sapiens) (P03372 whole entry, looked up): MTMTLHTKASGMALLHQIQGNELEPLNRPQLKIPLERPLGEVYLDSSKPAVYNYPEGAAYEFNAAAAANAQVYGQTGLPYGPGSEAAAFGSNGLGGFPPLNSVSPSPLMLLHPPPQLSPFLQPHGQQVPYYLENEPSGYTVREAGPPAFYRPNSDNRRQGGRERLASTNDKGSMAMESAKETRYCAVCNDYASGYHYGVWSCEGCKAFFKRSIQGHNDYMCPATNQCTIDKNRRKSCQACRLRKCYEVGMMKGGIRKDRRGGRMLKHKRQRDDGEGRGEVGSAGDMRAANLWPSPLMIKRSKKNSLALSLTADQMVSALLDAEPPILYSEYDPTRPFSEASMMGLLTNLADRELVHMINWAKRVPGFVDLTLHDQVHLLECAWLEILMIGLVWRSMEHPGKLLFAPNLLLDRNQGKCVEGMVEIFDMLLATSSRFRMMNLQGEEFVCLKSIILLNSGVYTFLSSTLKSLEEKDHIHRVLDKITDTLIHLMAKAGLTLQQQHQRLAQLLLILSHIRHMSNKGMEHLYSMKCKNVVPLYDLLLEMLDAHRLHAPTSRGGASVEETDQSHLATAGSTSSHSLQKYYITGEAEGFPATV
Sequence of Retinoic acid receptor RXR-alpha (Homo sapiens) (P19793 whole entry, looked up): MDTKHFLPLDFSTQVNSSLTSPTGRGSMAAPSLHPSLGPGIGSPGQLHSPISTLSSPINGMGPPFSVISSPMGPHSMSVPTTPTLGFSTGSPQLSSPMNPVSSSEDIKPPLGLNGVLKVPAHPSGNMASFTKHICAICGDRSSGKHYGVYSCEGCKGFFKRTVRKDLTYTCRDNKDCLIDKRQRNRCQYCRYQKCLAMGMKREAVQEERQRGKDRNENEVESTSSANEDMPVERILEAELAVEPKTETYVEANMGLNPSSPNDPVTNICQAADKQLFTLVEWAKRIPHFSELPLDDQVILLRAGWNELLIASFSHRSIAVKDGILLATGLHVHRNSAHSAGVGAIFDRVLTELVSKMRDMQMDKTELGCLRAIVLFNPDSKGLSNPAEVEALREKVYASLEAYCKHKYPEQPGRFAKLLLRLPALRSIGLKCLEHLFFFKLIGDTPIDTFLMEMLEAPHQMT
Sequence of Vitamin D3 receptor (Homo sapiens) (P11473 whole entry, looked up): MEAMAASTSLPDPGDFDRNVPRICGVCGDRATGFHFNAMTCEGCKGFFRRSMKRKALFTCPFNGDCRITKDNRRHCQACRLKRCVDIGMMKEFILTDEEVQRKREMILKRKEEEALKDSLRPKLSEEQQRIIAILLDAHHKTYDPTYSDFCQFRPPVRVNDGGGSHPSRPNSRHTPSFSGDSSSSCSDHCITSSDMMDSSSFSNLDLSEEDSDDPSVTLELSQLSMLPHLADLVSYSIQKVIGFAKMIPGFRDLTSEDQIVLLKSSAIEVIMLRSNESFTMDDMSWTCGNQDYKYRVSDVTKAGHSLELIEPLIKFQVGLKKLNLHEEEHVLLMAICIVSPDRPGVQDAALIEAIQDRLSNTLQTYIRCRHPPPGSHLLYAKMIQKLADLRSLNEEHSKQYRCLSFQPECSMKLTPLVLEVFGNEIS
Sequence of Bile acid receptor (Homo sapiens) (Q96RI1 whole entry, looked up): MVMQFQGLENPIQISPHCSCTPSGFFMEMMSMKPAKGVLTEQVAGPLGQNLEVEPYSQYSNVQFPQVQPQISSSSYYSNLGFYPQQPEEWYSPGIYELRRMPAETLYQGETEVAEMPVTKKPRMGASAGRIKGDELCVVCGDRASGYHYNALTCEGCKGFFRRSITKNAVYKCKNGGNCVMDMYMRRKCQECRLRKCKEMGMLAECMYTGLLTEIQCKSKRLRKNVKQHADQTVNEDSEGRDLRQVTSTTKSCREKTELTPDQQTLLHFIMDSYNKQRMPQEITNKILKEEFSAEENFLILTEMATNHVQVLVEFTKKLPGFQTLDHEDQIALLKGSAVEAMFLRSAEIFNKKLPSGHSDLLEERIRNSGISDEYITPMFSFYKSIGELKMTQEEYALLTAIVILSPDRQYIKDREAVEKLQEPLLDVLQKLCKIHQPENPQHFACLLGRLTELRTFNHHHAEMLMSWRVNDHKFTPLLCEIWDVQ

CCCCOC(=O)COc1ccc(Cl)cc1Cl
inactive: activity change, negative = cytotoxicity [1] 7.15% | activity change, negative = cytotoxicity [2] 1.3% | Potency [3] | Potency [4] | Potency [5] | outcome [6] | Potency [7] | Potency [8] | Potency [9] | Potency [10] | Potency [11] | max response [12] -6.14% and -13.6%

CCCCNCC
inactive: activity change, negative = cytotoxicity [1] -1.46% | activity change, negative = cytotoxicity [2] -8.38% | Potency [4] | outcome [13] | Potency [14] | Potency [15] | outcome [6] | Potency [17] | Potency [9] | Potency [11]
-21.4%: max response [16]

C/C(Cl)=C/CCl
inactive: activity change, negative = cytotoxicity [1] -6.1% | activity change, negative = cytotoxicity [2] -23.5% | Potency [18] | Potency [4] | outcome [13] | Potency [14] | Potency [5] | outcome [6] | Potency [7] | Potency [17] | Potency [10] | max response [12] 5.48%
5.39%: max response [16]

Cc1c(N)cccc1Cl
inactive: activity change, negative = cytotoxicity [1] -8.37% | activity change, negative = cytotoxicity [2] -0.783% | Potency [18] | Potency [4] | outcome [13] | Potency [14] | Potency [5] | Potency [15] | outcome [6] | Potency [17] | Potency [9] | Potency [11]
-10%: max response [16]

O=C(OCc1ccccc1)c1ccccc1O
inactive: activity change, negative = cytotoxicity [1] -11.2% | activity change, negative = cytotoxicity [2] -9.56% | Potency [3] | Potency [19] | Potency [4] | outcome [13] | Potency [14] | Potency [15] | Potency [17] | Potency [10] | Potency [11] | max response [12] 4.39% and 10%
2.34% and -10.8%: max response [16]

CCOC(=O)C1OC1c1ccccc1 (stereo not given)
-6.92%: max response [16]
inactive: Potency [20] | activity change, negative = cytotoxicity [1] 0.144% | Potency [3] | Potency [19] | Potency [4] | Potency [15] | outcome [6] | Potency [7] | Potency [10] | max response [12] 8.37%
active: Potency [11] 59.6 µM

COc1cc(-c2ccc(N=C=O)c(OC)c2)ccc1N=C=O
inactive: Potency [20] | activity change, negative = cytotoxicity [1] 4.66% | Potency [19]
active: Potency [9] 2.37 µM

c1ccncc1
inactive: activity change, negative = cytotoxicity [1] -3.08% | activity change, negative = cytotoxicity [2] -13.1% | Potency [3] | Potency [18] | outcome [13] | Potency [14] | outcome [6] | Potency [7] | Potency [9] | max response [12] -7.78%

Cc1cccnc1
inactive: Potency [20] | activity change, negative = cytotoxicity [2] -24.9% | Potency [3] | Potency [19] | Potency [18] | outcome [6] | Potency [8] | Potency [17] | Potency [9] | Potency [10] | max response [12] -3.56%

CCC(Cl)CC(Cl)C(Cl)C(Cl)C(Cl)C(C)Cl (stereo not given)
active: Potency [9] 66.8 µM
-12%: max response [16]
inactive: activity change, negative = cytotoxicity [1] -24.5% | activity change, negative = cytotoxicity [2] -16.5% | Potency [3] | Potency [18] | outcome [13] | Potency [14] | Potency [17] | Potency [10] | Potency [11]
